Assay outcomes as filed in PubChem.
DSG3 Ab inh: inhibitors of pemphigus antibody binding to DSG3, primary screen, biochemical, bead-based, flow cytometry, scFv-GFP. binding (percent of control), % at 10 µM. actives 0.48% (n = 310,000). AID 588358, 2011. Desmoglein-3 (Homo sapiens), P32926. DSG3-coupled beads, scFv-anti-DSG3-GFP binding; hits give low values;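 active = binding more than 3 SD below its plate's average and above zero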;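 note: hits lower antibody fragment binding to DSG3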
Target sequence (P32926 whole entry, looked up, the tested form may be a part): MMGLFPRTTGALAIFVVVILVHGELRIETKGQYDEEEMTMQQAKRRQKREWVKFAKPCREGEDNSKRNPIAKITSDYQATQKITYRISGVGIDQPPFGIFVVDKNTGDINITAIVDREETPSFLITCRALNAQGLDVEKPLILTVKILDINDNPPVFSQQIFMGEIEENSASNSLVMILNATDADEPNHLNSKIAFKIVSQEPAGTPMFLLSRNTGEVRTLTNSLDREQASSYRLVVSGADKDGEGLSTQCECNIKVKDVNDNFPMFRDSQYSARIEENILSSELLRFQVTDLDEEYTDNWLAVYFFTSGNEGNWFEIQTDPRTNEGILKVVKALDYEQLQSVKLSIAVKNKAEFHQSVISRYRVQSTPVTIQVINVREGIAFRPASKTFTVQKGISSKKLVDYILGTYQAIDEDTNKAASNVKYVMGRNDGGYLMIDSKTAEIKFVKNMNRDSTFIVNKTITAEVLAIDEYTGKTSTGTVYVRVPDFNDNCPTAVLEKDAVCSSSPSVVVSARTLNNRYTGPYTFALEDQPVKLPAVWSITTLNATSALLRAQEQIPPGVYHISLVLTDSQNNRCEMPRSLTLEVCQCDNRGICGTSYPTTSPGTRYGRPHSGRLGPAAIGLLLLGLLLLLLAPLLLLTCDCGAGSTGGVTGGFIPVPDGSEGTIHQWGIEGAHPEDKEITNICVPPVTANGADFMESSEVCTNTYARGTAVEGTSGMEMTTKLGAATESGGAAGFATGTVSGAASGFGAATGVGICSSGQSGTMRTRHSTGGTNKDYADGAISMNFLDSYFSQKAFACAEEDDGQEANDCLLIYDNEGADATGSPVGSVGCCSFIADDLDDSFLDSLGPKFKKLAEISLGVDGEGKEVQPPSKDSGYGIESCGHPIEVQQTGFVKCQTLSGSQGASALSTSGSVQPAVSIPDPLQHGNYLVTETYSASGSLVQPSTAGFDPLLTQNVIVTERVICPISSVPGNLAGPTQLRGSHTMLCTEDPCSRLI
LAP4 TOR yeast: modulators of LAP4-GFP expression in yeast, primary screen, S. cerevisiae, multiplex flow cytometry, MLPCN library. 3 h; median GFP as percent of DMSO wells. GFP response vs DMSO, % at 10 µM. actives 0.34% (n = 320,000). AID 2023, 2009;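 active = GFP response vs DMSO above a set limit, about the screen mean plus 3 SD, cut at about 150% in these data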
MEP2-GFP yeast: modulators of MEP2-GFP levels in yeast, primary screen, S. cerevisiae, multiplex flow cytometry, MLPCN library; GFP response vs DMSO, % at 10 µM; S. cerevisiae MEP2-GFP strain, 3 h; 100% = DMSO control level; actives 0.51% (n = 330,000); AID 2016, 2009;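 active = GFP response versus DMSO above a set limit, roughly screen mean plus 3 SD, cut at about 180% in these data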;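 note: median GFP fluorescence of the barcode-gated MEP2-GFP cells per well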
RPL19A TOR yeast: RPL19A-GFP expression modulators in yeast, primary screen, cell-based, S. cerevisiae, multiplex flow cytometry, MLPCN | percent response vs DMSO, % at 10 µM | actives 0.3% (n = 330,000) | S. cerevisiae RPL19A-GFP strain, 3 h; hits give low values;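 active = percent response vs DMSO below 50%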;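 note: median channel GFP fluorescence of the barcoded RPL19A-GFP strain; lower means less RPL19A-GFP as with rapamycin TOR inhibition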
AGP1 TOR yeast: modulators of AGP1-GFP expression in yeast TOR pathway, primary screen, cell-based, multiplex flow cytometry, S. cerevisiae, MLPCN library; 3 h; GFP as percent of DMSO wells; GFP response vs DMSO, % at 10 µM; actives 0.02% (n = 320,000); AID 2066, 2009;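 active = GFP response relative to DMSO above a set limit, near screen average plus 3 SD, cut at about 150% in these data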;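 note: median GFP channel fluorescence of the gated AGP1 strain per well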
CIT2 TOR yeast: modulators of CIT2-GFP expression in yeast, primary screen, S. cerevisiae, GFP fusion, multiplex flow cytometry, MLPCN library | S. cerevisiae CIT2-GFP strain, 3 h; 100 means same as DMSO wells | GFP response vs DMSO, % at 10 µM | actives 0.065% (n = 320,000);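 active = GFP response relative to DMSO above a set limit, near the screen mean plus 3 SD, cut at about 150% in these data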;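 note: ratio of well median GFP fluorescence to mean of DMSO wells on the plate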
LAP4 cherry2: LAP4-GFP expression modulators in yeast, confirmation, cell-based, second cherry pick, flow cytometry. AID 2621, 2010. actives 20% (n = 590). S. cerevisiae LAP4-GFP strain, 3 h. GFP response vs DMSO, % at 10 µM. shares compounds with LAP4 TOR yeast;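 active = GFP signal as percent of the solvent control above about 150%, meaning raised reporter expression, limit read from the data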
MEP2 cherry2: modulators of MEP2-GFP levels in yeast, confirmation, S. cerevisiae, flow cytometry GFP, second cherry picks; actives 10% (n = 590); AID 2622, 2010; shares compounds with LAP4 TOR yeast; GFP response vs DMSO, % at 10 µM; S. cerevisiae MEP2-GFP strain, 3 h;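 active = GFP signal above 150% of the solvent control wells, that is a rise of more than half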;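 note: median channel GFP fluorescence of all gated yeast cells per well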
RPL19A-GFP pick2: RPL19A-GFP modulators in TOR pathway yeast, confirmation, cell-based, S. cerevisiae, flow cytometry, second cherry pick. actives 3% (n = 590). S. cerevisiae RPL19A-GFP strain, 3 h; hits give low values; 100% means same as DMSO wells. GFP response vs DMSO, % at 10 µM. shares compounds with LAP4 TOR yeast. AID 2623, 2010;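 active = under 65% GFP response relative to DMSO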;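 note: median GFP channel fluorescence per well over the all cells gate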
CIT2 GFP CP2: modulators of CIT2-GFP expression in yeast, confirmation, flow cytometry, second cherry pick, single plex | shares compounds with LAP4 TOR yeast | S. cerevisiae CIT2-GFP strain, 3 h; DMSO control wells read 100% | GFP response vs DMSO, % at 10 µM | actives 8% (n = 590) | AID 2624, 2010;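 active = GFP response vs DMSO above about 150%, limit read from the data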;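 note: median green fluorescence per well over all gated yeast cells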
AGP1-GFP pick2: AGP1-GFP expression modulators, hit retest, confirmation, cell-based, flow cytometry, S. cerevisiae, cherry pick set 2; shares compounds with LAP4 TOR yeast; S. cerevisiae AGP1-GFP strain, 3 h; percent response vs DMSO, % at 10 µM; 590 tested, under 10 active; AID 2643, 2010;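 active = over 150 percent of DMSO response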;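 note: median GFP channel fluorescence over all cells without mother daughter split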
s288c autofluor: compound autofluorescence in yeast s288c, dose response, artefact control for yeast TOR pathway GFP screen, s288c strain; shares compounds with LAP4 TOR yeast; S. cerevisiae s288c, 520 nm autofluorescence, flow cytometry, 3 h; hits give high values; zero means same as solvent-only cells; 610 tested, under 10 active; fluorescence change (kMESF span) at 33 µM;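 active = fluorescence span over the dose series, or activity score, above about 33, limit read from the data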
Of the large screens only hits and unclear results are named; the others gave an inactive call (follow-up assays come after a bar, where shown). Rows were chosen to be rich in hits. Some 1.2% of all compounds tested hit in one or more screens of this group.

CC(C)OCCCn1c(=N)c(S(=O)(=O)c2ccccc2)cc2c(=O)n3ccccc3nc21	none
Nc1ccccc1C#CC(=O)c1ccccc1	LAP4 TOR yeast 228 | LAP4 cherry2 179 | MEP2 cherry2 inactive | RPL19A-GFP pick2 inactive | CIT2 GFP CP2 inactive | AGP1-GFP pick2 inactive | s288c autofluor inactive
COc1cc(S(=O)(=O)Nc2cccc3cn[nH]c23)c(OC)cc1C	CIT2 TOR yeast 167 | LAP4 cherry2 inactive | MEP2 cherry2 inactive | RPL19A-GFP pick2 inactive | CIT2 GFP CP2 inactive | AGP1-GFP pick2 inactive
CCOC(=O)c1cc(-c2ccc(/C=C3/C(=O)NC(=O)C(C#N)=C3C)o2)ccc1Cl	LAP4 TOR yeast 151.1 | s288c autofluor inactive
CCN1CCN(C(=O)C2=CC(c3ccc(OC)cc3)=NS(=O)(=O)N2C)CC1	LAP4 TOR yeast 167 | LAP4 cherry2 inactive | MEP2 cherry2 inactive | RPL19A-GFP pick2 inactive | CIT2 GFP CP2 inactive | AGP1-GFP pick2 inactive
Cc1c(C)c2cc(Cl)c(O)c(CN(C)C)c2oc1=O	CIT2 TOR yeast inconclusive
COc1ccccc1C(=O)Nc1ccc(C(=O)N2CCCCC2)cc1	none
CCCCN(C)C1=CC2=CC(=C(C#N)C#N)CCC2CC1 (configuration not stated)	LAP4 TOR yeast 190, MEP2-GFP yeast 335, CIT2 TOR yeast 207 | LAP4 cherry2 489 | MEP2 cherry2 821 | RPL19A-GFP pick2 inactive | CIT2 GFP CP2 619 | AGP1-GFP pick2 inactive
O=C(Nc1ccc(Cl)cc1)ON=C1CCCC1	none | LAP4 cherry2 199 | MEP2 cherry2 inactive | RPL19A-GFP pick2 inactive | CIT2 GFP CP2 224 | AGP1-GFP pick2 inactive | s288c autofluor inactive
COc1ccc(CNC(=O)C[C@H]2C[C@H](C(=O)N3CCCCC3)[C@@]3(C)c4[nH]c5ccc(Cl)cc5c4CCN3C2=O)cc1OC	none (no result: LAP4 TOR yeast, MEP2-GFP yeast, RPL19A TOR yeast, AGP1 TOR yeast, CIT2 TOR yeast)
O=c1ccc2c(-c3ccccc3)c3ccc(O)cc3oc-2c1	none
CCOC(=O)N1CCc2c(sc(NC(=O)c3ccc(Cl)s3)c2C(N)=O)C1	LAP4 TOR yeast 183 (no result: DSG3 Ab inh) | LAP4 cherry2 inactive | MEP2 cherry2 inactive | RPL19A-GFP pick2 inactive | CIT2 GFP CP2 inactive | AGP1-GFP pick2 inactive
C#CCOc1c(Cl)cc(C2C3=C(CCCC3=O)N(CC(=O)O)C3=C2C(=O)CCC3)cc1OC	none | LAP4 cherry2 inactive | MEP2 cherry2 inactive | RPL19A-GFP pick2 inactive | CIT2 GFP CP2 inactive | AGP1-GFP pick2 inactive
O=C(NCC1CCCO1)C1CCN(S(=O)(=O)N2CCCC2)CC1 (configuration not stated)	none
